From PubChem BioAssay (Tox21)
Results filed as inconclusive are left out. Unmarked numbers belong to inactive results. The source made the active and inactive calls. Calls follow the shape of the full dose curve.

Assay: qHTS assay for small molecule agonists of the p53 signaling pathway - cell viability (AID 651633);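 also: p53RE-bla HCT reporter cells with a stable beta-lactamase p53 reporter; nearly all actives have a fitted effect of over 30% in size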
Settings: p53RE-bla HCT-116 viability, ATP luminescence, 16 h; series mostly up to 83.3 µM; activity change, negative = cytotoxicity: at the top concentration
In short: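 Viability counter-read: CellTiter-Glo luminescence (30 min, room temperature) in the same p53RE-bla plates. These plates had been exposed to compounds for 16 h at 37 C.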
% is scaled to controls: 0 for no effect and ±100 for the full control effect.

| Structure (SMILES) | activity change, negative = cytotoxicity [%] | outcome |
| --- | --- | --- |
| COC(=O)NC(=S)Nc1ccccc1NC(=S)NC(=O)OC | 18 | – |
| CCCCCOC(=O)c1ccccc1C(=O)OCCCCC | – | inactive |
| CC(C)OC(=O)Nc1ccccc1 | – | inactive |
| C#CC(C)(C)NC(=O)c1cc(Cl)cc(Cl)c1 | – | inactive |
| CC(C)C1(C)N=C(c2nc3ccccc3cc2C(=O)O)NC1=O (centres undefined) | – | inactive |
| Clc1ccc(Cl)cc1 | – | inactive |
| C=C(C)CCl | – | inactive |
| CC(C)(Cl)Cl | – | inactive |
| O=S(=O)(c1ccc(O)cc1)c1ccc(O)cc1 | – | inactive |
| Oc1ccccc1Cl | – | inactive |
| O=NN1CCCCCCC1 | 16 | – |
| Cc1cc(-c2cc(C)c(N)c(C)c2)cc(C)c1N | – | inactive |
| CN(C)N=O | – | inactive |
| CCCC1COC(Cn2cncn2)(c2ccc(Cl)cc2Cl)O1 (centres undefined) | -7.42 | – |
| BrCCBr | – | inactive |
| Nc1ccc(Cc2ccc(N)cc2)cc1 | – | inactive |
| CCCCCCCCCCCC#N | – | inactive |
| COP(N)(=O)SC (centres undefined) | – | inactive |
| CCC12COCN1COC2 | – | inactive |

| Structure (SMILES) | activity change, negative = cytotoxicity [%] | outcome |
| --- | --- | --- |
| O=[N+]([O-])c1ccc([As](=O)(O)O)cc1 | – | inactive |
| CC(C)(C)C(O)(CCc1ccc(Cl)cc1)Cn1cncn1 (centres undefined) | – | inactive |
| O=C(O)c1ccccn1 | – | inactive |
| Cn1cc(-c2ccccc2)c(=O)c(-c2cccc(C(F)(F)F)c2)c1 | – | inactive |
| CC(NC(C)(C)C)C(=O)c1cccc(Cl)c1 (centres undefined) | – | inactive |
| CN=C=S | – | inactive |
| CCN(CC)c1ccccc1 | – | inactive |
| c1cc2c3c(cccc3c1)CC2 | – | inactive |
| CCC[N+](=O)[O-] | – | inactive |
| CCOP(=S)(OCC)SCCSCC | – | inactive |
| CCN(CC)CCO | – | inactive |
| CCCN(CCC)N=O | – | inactive |
| c1ccc(OP(Oc2ccccc2)Oc2ccccc2)cc1 | – | inactive |
| c1ccc(-c2ccccc2)cc1 | – | inactive |
| Nc1ccccc1C(=O)O | – | inactive |
| CCOP(OCC)OCC | – | inactive |
| ClCc1cccnc1 | – | inactive |
| NCC(O)c1ccc(O)cc1 (centres undefined) | – | inactive |

Assay: qHTS assay for small molecules that induce genotoxicity in human embryonic kidney cells expressing luciferase-tagged ATAD5 - cell viability (AID 651634); also: nearly all actives have a fitted effect of over 25% in size
Settings: HEK293T ATAD5-luc cells viability, CellTiter-Fluor, 15.5 h; series mostly up to 83.3 µM; activity, negative = cytotoxicity: at the top concentration
In short: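 HEK293T cells carrying luciferase-tagged ATAD5, 2,000 cells/well, exposed to compound for 15.5 hr at 37C. Viability read as live-cell protease activity by CellTiter-Fluor fluorescence after 30 min at 37C.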

| Structure (SMILES) | outcome |
| --- | --- |
| COC(=O)NC(=S)Nc1ccccc1NC(=S)NC(=O)OC | inactive |
| CCCCCOC(=O)c1ccccc1C(=O)OCCCCC | inactive |
| CC(C)OC(=O)Nc1ccccc1 | inactive |
| C#CC(C)(C)NC(=O)c1cc(Cl)cc(Cl)c1 | inactive |
| CC(C)C1(C)N=C(c2nc3ccccc3cc2C(=O)O)NC1=O (centres undefined) | inactive |
| Clc1ccc(Cl)cc1 | inactive |
| C=C(C)CCl | inactive |
| CC(C)(Cl)Cl | inactive |
| O=S(=O)(c1ccc(O)cc1)c1ccc(O)cc1 | inactive |
| Oc1ccccc1Cl | inactive |
| O=NN1CCCCCCC1 | inactive |
| Cc1cc(-c2cc(C)c(N)c(C)c2)cc(C)c1N | inactive |
| CN(C)N=O | inactive |
| CCCC1COC(Cn2cncn2)(c2ccc(Cl)cc2Cl)O1 (centres undefined) | inactive |
| BrCCBr | inactive |
| Nc1ccc(Cc2ccc(N)cc2)cc1 | inactive |
| CCCCCCCCCCCC#N | inactive |
| COP(N)(=O)SC (centres undefined) | inactive |
| CCC12COCN1COC2 | inactive |

| Structure (SMILES) | outcome |
| --- | --- |
| O=[N+]([O-])c1ccc([As](=O)(O)O)cc1 | inactive |
| CC(C)(C)C(O)(CCc1ccc(Cl)cc1)Cn1cncn1 (centres undefined) | inactive |
| O=C(O)c1ccccn1 | inactive |
| Cn1cc(-c2ccccc2)c(=O)c(-c2cccc(C(F)(F)F)c2)c1 | inactive |
| CC(NC(C)(C)C)C(=O)c1cccc(Cl)c1 (centres undefined) | inactive |
| CN=C=S | inactive |
| CCN(CC)c1ccccc1 | inactive |
| c1cc2c3c(cccc3c1)CC2 | inactive |
| CCC[N+](=O)[O-] | inactive |
| CCOP(=S)(OCC)SCCSCC | inactive |
| CCN(CC)CCO | inactive |
| CCCN(CCC)N=O | inactive |
| c1ccc(OP(Oc2ccccc2)Oc2ccccc2)cc1 | inactive |
| c1ccc(-c2ccccc2)cc1 | inactive |
| Nc1ccccc1C(=O)O | inactive |
| CCOP(OCC)OCC | inactive |
| ClCc1cccnc1 | inactive |
| NCC(O)c1ccc(O)cc1 (centres undefined) | inactive |
